About 83,000 compounds went through this panel and 20% of them were active in at least one assay; those are over-represented in the sample as a whole.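 Cells were grown in 96-well plates and exposed to the test compound at a single concentration for 48 hours; results are reported as percent growth, with values below 10 considered active.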 Values without a mark were called inactive. The source made the active and inactive calls.
Assays:
Experiment in all cases: NCI-60 one-dose screen, 48 h (100 = growth as untreated, 0 = no growth, -100 = all killed)
Details in all cases: 10 µM
[1] = system: SK-MEL-2 melanoma
[2] = system: SN12C renal
[3] = system: UO-31 renal
[4] = system: TK-10 renal
[5] = system: ACHN renal
[6] = system: CAKI-1 renal
[7] = system: A498 renal
[8] = system: CCRF-CEM leukemia
[9] = system: MOLT-4 leukemia
[10] = system: SR leukemia
[11] = system: RPMI-8226 leukemia
[12] = system: OVCAR-8 ovarian
[13] = system: OVCAR-5 ovarian
[14] = system: OVCAR-4 ovarian
[15] = system: SK-OV-3 ovarian
[16] = system: IGROV1 ovarian
[17] = system: OVCAR-3 ovarian
[18] = system: HS 578T breast
[19] = system: NCI/ADR-RES ovarian

SMILES | growth [1] | growth [2] | growth [3] | growth [4] | growth [5] | growth [6] | growth [7] | growth [8] | growth [9] | growth [10] | growth [11] | growth [12] | growth [13] | growth [14] | growth [15] | growth [16] | growth [17] | growth [18] | growth [19]
CCCCCCCCCCCC(=O)NCCCN(C)C | 92.2% | 86.6% | 85% | 96% | 99.9% | 83.4% | 72.2% | 65% | 88.9% | 2.57% (active) | 78.4% | 93.7% | 91.1% | 96.5% | 95.6% | 92% | 108% | 106% | 98.7%
c1ccc(COCC[P+](c2ccccc2)(c2ccccc2)c2ccccc2)cc1 | -14.8% (active) | 5.38% (active) | 46.9% | 8.09% (active) | 45.2% | 59.9% | -2.41% (active) | 2.79% (active) | -10.1% (active) | -15.6% (active) | -30.3% (active) | 3.8% (active) | 24.2% | 6.56% (active) | -0.443% (active) | -8.1% (active) | 3.01% (active) | 32.9% | 81.8%
CCc1ccc(-c2nnc(COc3ccc(-c4nc5ccc(C)cc5[nH]4)cc3OC)o2)cc1 | 104% | 10.7% | 38.2% | 55.1% | -8.12% (active) | 30.3% | 84.1% | 6.98% (active) | 38.6% | -31.5% (active) | -6.63% (active) | 39.9% | 92.4% | -59.8% (active) | 33.9% | 64.4% | 41.7% | 28.2% | 42.1%
Nc1ccc(C2=CC(c3ccc(Cl)cc3)N3C=CSC3=N2)cc1 (centres undefined) | -49.9% (active) | -45.2% (active) | -96% (active) | -30.1% (active) | -100% (active) | -19.5% (active) | -93.5% (active) | -22.1% (active) | -11% (active) | -11.5% (active) | -21.3% (active) | -1.84% (active) | -66.1% (active) | 0.424% (active) | -51% (active) | -88.8% (active) | -63.1% (active) | 16.8% | 31.6%
C[C@@H]1N=C(c2ccc(Br)cc2)Nc2nc3ccccn3c2C1=O | 47.4% | 91.8% | 62% | 110% | 69.2% | 44.1% | 69.9% | 79.4% | 57.5% | 30% | 94% | 72.5% | 82.4% | 77.5% | 72% | 43.1% | 17.3% | 71.3% | 39.4%
CCCCCCCCCCCCCCCCn1cc[n+](C)c1 | -64.5% (active) | -94.6% (active) | -85.9% (active) | -80.4% (active) | -0.6% (active) | -83.5% (active) | -65.3% (active) | 33.6% | 17.2% | 15.2% | 15.8% | -53.7% (active) | -67.5% (active) | -54.8% (active) | -33.8% (active) | -67.1% (active) | -24.8% (active) | -48.4% (active) | 37.1%
C=C[C@]1(C)C=C2C(=O)[C@@]3(O)OC(=O)[C@@]4(CCCC(C)(C)[C@H]34)[C@@]2(O)CC1 | -66.5% (active) | -66.5% (active) | -99.4% (active) | -95.5% (active) | -100% (active) | -90.6% (active) | -94.6% (active) | -31.5% (active) | -13.6% (active) | -11% (active) | -25.4% (active) | -56.8% (active) | -71.7% (active) | -74.4% (active) | 38.4% | -92.8% (active) | -90.4% (active) | 0.722% (active) | -6.84% (active)
FC(F)(F)c1ccc(-c2cnc(Cl)nc2NCc2cc(C(F)(F)F)cc(C(F)(F)F)c2)cc1 | -21.6% (active) | 12.4% | -9.98% (active) | 21.8% | 2.83% (active) | 1.18% (active) | -4.04% (active) | 18.8% | 21.1% | 26.2% | 0.828% (active) | 15.6% | 35.2% | 19.5% | 43.4% | 45.5% | 3.89% (active) | 26.8% | 12.5%
Cc1ccc(NC(=O)/C=N/O)cc1C | 103% | 103% | 71.6% | 122% | 99.1% | 92.1% | 3.77% (active) | 90% | 85.7% | 87% | 96.6% | 98.6% | 96.9% | 85.2% | 81.3% | 117% | 87% | 95.7% | 112%
C/C=C\COc1cc(C)c(Cl)cc1Cl | 120% | 94.7% | 84.8% | 125% | 128% | 98.8% | 101% | 95% | 108% | 107% | 99.7% | 99.4% | 108% | 94.7% | 112% | 107% | 116% | 121% | 115%
CCOC(=O)Cn1nnc(-c2ccc(OCc3ccccc3F)cc2)n1 | 100% | 98.2% | 58% | 105% | 84.6% | 76.5% | 40.9% | 92.4% | 90% | 35.4% | 90.8% | 101% | 92.6% | 86.4% | 93.5% | 87.9% | 100% | 81.2% | 57%
Cc1ccc2nc(-c3ccc(OCC(=O)N=Nc4c(O)[nH]c5ccccc45)cc3)[nH]c2c1 | 104% | 57.3% | 96.1% | 103% | 95.6% | 93.4% | 93.2% | 9.27% (active) | 39.6% | -17.5% (active) | 25.7% | 18.5% | 104% | 11.6% | 99.5% | 85.8% | 26.5% | 91.5% | 89.9%
O=C(C=P(c1ccccc1)(c1ccccc1)c1ccccc1)c1ccc(Br)cc1 | 94.3% | 96.5% | 53.7% | 95% | 78.7% | 84.3% | 64.3% | 55% | 0.436% (active) | 56.6% | 47.4% | 89.1% | 104% | 95.5% | 108% | 91.4% | 64.5% | 107% | 79.9%
Cc1nc2sccn2c1-c1csc(Nc2cccc(Cl)c2C)n1 | 43.8% | 59.4% | 51.2% | 54.6% | 60.3% | 51.4% | 36.1% | 47.1% | 40.2% | 17.7% | 45% | 65.6% | 77.9% | 45.7% | 79.1% | 62% | 64.3% | 53.1% | 41.6%
COc1cc(C(=O)n2nc(N)c3c(C)cc(C)nc32)cc(OC)c1OC | 30.3% | 79.8% | 84.7% | 98.3% | 91.9% | 76.7% | 60.2% | 57.6% | 36% | 13% | 59.6% | 84.4% | 118% | 92.8% | 92.3% | 86% | 69.3% | 83.2% | 60.8%
COc1cc(-c2cc(/C=C/C(C)=O)[nH]n2)cc(OC)c1OC | 87.2% | 67.5% | 52.4% | 73.8% | 78.7% | 55.2% | 90.7% | 20% | 71.2% | 4.57% (active) | 22.8% | 73.5% | 94.5% | 70.8% | 109% | 73.8% | 85.2% | 91.8% | 80.7%
